Experiment [1] in a line: qHTS profiling of the MIPE4 collection as inhibitors of Plasmodium falciparum (3D7) proliferation (AID 743344).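 Note: scaled between DMSO vehicle wells and 0.29 µM artemisinin as full inhibition.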 The conditions noted are these: P. falciparum 3D7 in erythrocytes, SYBR Green DNA fluorescence, 72 h; at 28.5 µM. In a few lines:
(§1)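 Erythrocytes infected with P. falciparum (0.3% parasitemia, 2.5% hematocrit) incubated with compounds 72 h at 37 C, 5% CO2. Lysis with saponin/Triton buffer containing SYBR Green I, overnight at room temperature in the dark; DNA fluorescence (485/535 nm) normalised to 0.29 uM artemisinin and DMSO.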

Experiment [2] is described as follows: qHTS profiling of the MIPE4 collection as inhibitors of Plasmodium falciparum (DD2) proliferation (AID 743345). To be noted: P. falciparum Dd2 in erythrocytes, SYBR Green DNA, 72 h; at 28.5 µM unless noted. An outline of the steps: as §1
Experiment [3] is described as follows: qHTS profiling of the MIPE4 collection as inhibitors of Plasmodium falciparum (DD2) proliferation (Rep 2) (AID 743346). The conditions noted are these: P. falciparum Dd2 in erythrocytes, SYBR Green DNA, 72 h; at 28.5 µM. In a few lines:
as §1

Experiment [4] in a line: qHTS profiling of the MIPE4 collection as inhibitors of Plasmodium falciparum (HB3) proliferation (AID 743347).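 Note: plate controls were DMSO vehicle wells for no effect and artemisinin wells for full effect.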 To be noted: P. falciparum HB3 in erythrocytes, SYBR Green DNA, 72 h; at 28.5 µM. An outline of the steps:
as §1

These results are taken from PubChem BioAssay (NCATS).

The structures appear in SMILES notation.

Molecule `CC(C)N[C@@H]1CCn2c(=O)[nH]c3cccc(c32)[C@@H]1O` showed a parasite growth, % of DMSO control in experiment [1] of 93.3%. The parasite growth remaining, % of DMSO control (lower = more inhibition) in experiment [2] amounted to 104%. In addition, in experiment [3], the parasite growth, % of control (lower = inhibition) came to 118%. This molecule also registered a growth, % of control in experiment [4] of 101%.
For `N=c1c2c(-c3ccccc3)c(-c3ccccc3)n(Cc3ccccc3)c2ncn1C1CCC(O)CC1` (stereo unspecified) the same measures were 10.7%, 9.02%, 12.7% and 9.68%.
Consider `C#CC1(O)CCC2C3CCC4=CC(=O)CCC4(C)C3CCC21C` (stereo unspecified), for which, in experiment [1], the parasite growth, % of DMSO control amounted to 78.6%. Moreover, the parasite growth remaining, % of DMSO control (lower = more inhibition) in experiment [2] is 106%. In addition, in experiment [3], the parasite growth, % of control (lower = inhibition) was 88%.
In experiment [1], `C[C@]12Cc3cn[nH]c3C[C@@H]1CC[C@@H]1[C@H]2CC[C@@]2(C)[C@H]1CC[C@]2(C)O` came in with a parasite growth, % of DMSO control of 52.2%. Also, in experiment [2], the parasite growth remaining, % of DMSO control (lower = more inhibition) stood at 90%. Besides, the parasite growth, % of control (lower = inhibition) in experiment [3] amounted to 54.3%.
`CCCC[N+]1(C)[C@H]2CC(OC(=O)[C@H](CO)c3ccccc3)C[C@H]1[C@H]1O[C@H]12` (stereo partly specified) registered a parasite growth, % of DMSO control in experiment [1] of 98.9%. The parasite growth remaining, % of DMSO control (lower = more inhibition) in experiment [2] is 100%. Moreover, the parasite growth, % of control (lower = inhibition) in experiment [3] turned out to be 86.4%.
In experiment [1], `COc1cc2cc(c1Cl)N(C)C(=O)C[C@H](OC(=O)C(C)C)[C@]1(C)O[C@H]1[C@H](C)[C@@H]1C[C@@](O)(NC(=O)O1)[C@H](OC)C=CC=C(C)C2` came in with a parasite growth, % of DMSO control of 14%. The parasite growth remaining, % of DMSO control (lower = more inhibition) in experiment [2] is 16.8%. Besides, the parasite growth, % of control (lower = inhibition) in experiment [3] stood at 21.9%. In experiment [4], this molecule displayed a growth, % of control of 9.61%.
The molecule `CCN1C[C@]2(OC(=O)c3ccccc3NC(C)=O)CC[C@H](OC)[C@@]34[C@H]5CC6[C@@H](OC)C[C@](O)(C(C[C@@H]23)[C@@H]14)[C@@]5(O)[C@@H]6OC` yielded a parasite growth, % of DMSO control in experiment [1] of 97%. In experiment [2], the parasite growth remaining, % of DMSO control (lower = more inhibition) was found to be 94%. Further, the parasite growth, % of control (lower = inhibition) in experiment [3] was found to be 72.6%. This molecule gave a growth, % of control in experiment [4] of 85.8%.
As for `c1cc2c(cc1[C@H]1OC[C@H]3[C@H]1CO[C@H]3c1ccc3c(c1)OCO3)OCO2`, the parasite growth, % of DMSO control in experiment [1] is 104%. Moreover, in experiment [2], the parasite growth remaining, % of DMSO control (lower = more inhibition) stood at 91.9%. Also, the parasite growth, % of control (lower = inhibition) in experiment [3] was 126%. In experiment [4], this molecule came in with a growth, % of control of 107%.
Molecule `CN1CCN(c2ccc([N+](=O)[O-])c3no[n+]([O-])c23)CC1` returned a parasite growth, % of DMSO control in experiment [1] of 77.4%. Further, the parasite growth remaining, % of DMSO control (lower = more inhibition) in experiment [2] was found to be 95.3%. Also, the parasite growth, % of control (lower = inhibition) in experiment [3] is 86.4%. Besides, the growth, % of control in experiment [4] is 99.7%.
As for `COc1ccc(C(=O)c2c(C)n(CCN3CCOCC3)c3cc(I)ccc23)cc1`, the parasite growth, % of DMSO control in experiment [1] is 44.6%. Moreover, in experiment [2], the parasite growth remaining, % of DMSO control (lower = more inhibition) was 85%. Besides, the parasite growth, % of control (lower = inhibition) in experiment [3] came to 35.4%.
